Assay results as given in PubChem BioAssay (Tox21).
Results filed as inconclusive are left out. A call without a number means that no potency is given here. Active and inactive are the calls of the source. The call rests on the fitted dose curve; in most records, active means well fitted inhibition curve with a large enough effect in the repeat runs; inconclusive means weak or mixed curves; inactive means no such curve, though single readings can be large or run the other way.

biological target: Cytochrome P450 2D6 (Homo sapiens) (UniProt P10635); test: Cytochrome P450 Family 2 Subfamily D Member 6 (CYP2D6) small molecule antagonists: luciferase reporter qHTS assay (AID 1671196); settings: P450-Glo CYP2D6 enzyme assay, luciferin luminescence, 1 h; series mostly up to 115 µM; further: nearly all actives have a fitted effect of over 50% in size
Sequence (P10635 whole entry, looked up): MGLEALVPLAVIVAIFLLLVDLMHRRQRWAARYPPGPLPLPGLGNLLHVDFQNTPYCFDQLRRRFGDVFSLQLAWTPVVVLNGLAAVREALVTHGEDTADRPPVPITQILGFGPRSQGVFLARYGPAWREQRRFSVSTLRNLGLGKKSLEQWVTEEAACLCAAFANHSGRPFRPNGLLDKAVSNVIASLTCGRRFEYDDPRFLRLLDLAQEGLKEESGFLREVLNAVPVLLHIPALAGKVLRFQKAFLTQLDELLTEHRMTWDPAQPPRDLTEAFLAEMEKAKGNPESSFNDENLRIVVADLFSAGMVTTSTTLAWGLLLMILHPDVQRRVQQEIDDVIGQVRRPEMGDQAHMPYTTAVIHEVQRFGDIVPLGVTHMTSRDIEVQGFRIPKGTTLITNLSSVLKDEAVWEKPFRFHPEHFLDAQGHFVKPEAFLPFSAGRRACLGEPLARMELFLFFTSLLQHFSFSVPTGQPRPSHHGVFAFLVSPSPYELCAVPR
Text: U.S. Tox21 Program National Center for Advancing Translational Sciences [NCATS] U.S. Environmental Protection Agency [EPA] National Institutes of Environmental Health Sciences [NIEHS] National Toxicology Program [NTP] U.S. Food and Drug Administration [FDA] Tox21 Assay Overview: Cytochrome P450 (CYP) enzymes are membrane-bound hemeproteins that play a key role in metabolism of drugs and xenobiotics. Evaluation of the effect of chemicals on CYP isozymes is useful to minimize the adverse drug reactions and toxicities in drug development process. Tox21 chemicals were tested for their effect on CYP enzyme activities by using P450-Glo (TM) screening systems (Promega Corporation, Madison, WI). These systems provide a luminescent method containing proluciferin substrates and are converted to luciferin products by CYP isozymes. The luciferin products formed are detected with a luciferin detection reagent, and the amount of light produced is proportional to CYP activity. P450-Glo (TM) CYP2D6 screening system (Catalog. No. V9890) was used to detect the compounds that interfere in CYP2D6 activity.
Tox21 Assay Protocol Summary: Two ul of enzyme-substrate mix was dispensed into medium binding white/solid 1536-well plates (Greiner Bio-One North America Inc., Monroe, NC) using a BioRaptr Flying Reagent Dispenser (FRD, Beckman Coulter, Brea, CA). […] The assay plates were incubated at room temperature for 10 min. Then 2 ul of NADPH regeneration solution was added to each well of the assay plates using an FRD and incubated at room temperature for 1 h. The reaction was stopped by adding 4 ul of detection reagent using an FRD and after 20 min incubation at room temperature the luminescence signal was measured using a ViewLux plate reader (Perkin Elmer, Shelton, CT). Data were expressed as relative luminescence units.
Potency means the concentration at half of the fitted maximal effect.

| SMILES | Potency |
| --- | --- |
| COc1ccccc1OC | inactive |
| CCC(=O)OC1(c2ccccc2)CCN(C)CC1 | 37.5 µM (active) |
| CS(=O)(=O)c1ccc(C(=O)C2C(=O)CCCC2=O)c(Cl)c1COCC(F)(F)F | inactive |
| O=C1CCCCC1Cl (stereo not given) | inactive |
| CCCCS(=O)(=O)Cl | inactive |
| C[C@H]1CCCC(=O)CCC/C=C/c2cc(O)cc(O)c2C(=O)O1 | 54.3 µM (active) |
| CCCCCCCCSC(=O)Oc1cc(Cl)nnc1-c1ccccc1 | inactive |
| Clc1ccc(C(Cl)(Cl)Cl)cn1 | inactive |
| O=C(O)c1c(Cl)ccc2cc(Cl)cnc12 | inactive |
| CCCC[N+](=O)[O-] | inactive |
| Cc1cccc2sc3nncn3c12 | 15.9 µM (active) |
| CC[C@@H](CO)NC(=O)[C@@H]1C=C2c3cccc4c3c(cn4C)C[C@H]2N(C)C1 | 6.92 µM (active) |
| N[C@@H]1C[C@H]1c1ccccc1 | 27.5 µM (active) |
| Nc1c(Cl)c(F)nc(OCC(=O)O)c1Cl | inactive |
| CCN[C@H](C)Cc1cccc(C(F)(F)F)c1 | 2.24 µM (active) |
| C=CC1(C)OC(=O)N(c2cc(Cl)cc(Cl)c2)C1=O (stereo not given) | inactive |
| O=C(NC(O)C(Cl)(Cl)Cl)NC(O)C(Cl)(Cl)Cl (stereo not given) | inactive |
| ClCCN1CCCC1 | inactive |
| C=CCC1(C(C)CC)C(=O)NC(=O)NC1=O (stereo not given) | inactive |
| Cn1c(CCCC(=O)O)nc2cc(N(CCCl)CCCl)ccc21 | inactive |

| SMILES | Potency |
| --- | --- |
| CCC1(c2cccc(O)c2)CCCCN(C)C1 (stereo not given) | 15.5 µM (active) |
| COc1cccc(C=O)c1 | inactive |
| CC(Cc1ccccc1)NCCCCl (stereo not given) | 1.74 µM (active) |
| CC(=O)CN(CC(C)=O)N=O | inactive |
| CN1COCN(Cc2cnc(Cl)s2)/C1=N\[N+](=O)[O-] | inactive |
| C[C@@H](N)[C@@H](O)c1ccccc1 | 17.4 µM (active) |
| CCOP(=S)(OCC)Oc1ccc(Cl)cc1Cl | inactive |
| COC(=O)c1ccccc1CS(=O)(=O)NC(=O)Nc1nc(OC)cc(OC)n1 | inactive |
| CC(=NC#N)N(C)Cc1ccc(Cl)nc1 | inactive |
| O=C/C=C/c1ccco1 | inactive |
| [P]#[In] | inactive |
| Cc1cc(OC(=O)N(C)C)nn1C(=O)N(C)C | 31.7 µM (active) |
| O=C(O)C(F)(F)C(F)(F)C(F)(F)C(F)(F)C(F)(F)C(F)(F)F | inactive |
| CC#Cc1cc(C)nc(Nc2ccccc2)n1 | inactive |
| CCOP(=S)(OCC)SCCl | inactive |
| ClCCCCCCCl | inactive |
| CCCN1CCC[C@@H]2Cc3nc(N)ncc3C[C@H]21 | 11 µM (active) |
| CN1C(=O)COc2c(C(=O)NC3CN4CCC3CC4)cc(Cl)cc21 (stereo not given) | inactive |
| O=S1(=O)OCCO1 | inactive |
| CN(C)CCc1c[nH]c2cccc(OP(=O)(O)O)c12 | inactive |
